Assay outcomes (PubChem BioAssay)
Shiga inhibitor = A qHTS for Small Molecule Inhibitors of Shiga Toxin; Vero cells, Shiga toxin protein synthesis inhibition reporter; inhibition, % at 38.7 µM; hit rate 9.2% among 290,000; AID 2315, 2010; in the data active = inhibition mostly above about 28%, no sharp cut-off; inactive = mostly below about 43%
CHX counter = Cycloheximide Counterscreen for Small Molecule Inhibitors of Shiga Toxin; max response, %; hit rate 12% among 300,000; cell reporter, cycloheximide protein synthesis inhibition counterscreen; in the data active = max response mostly above about 13%, no sharp cut-off; inactive = mostly below about 14%; also: read at 38.3 µM for the half of the compounds with a filed dose
NS1 function inh = qHTS Assay for Inhibitors of Influenza NS1 Protein Function; Potency, µM (doses to about 46.1 µM); hit rate 0.4% among 270,000; AID 2326, 2010; also: actives are rising curves; nearly all actives have a fitted effect of over 50% in size
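Recovery from NS1-induced slow growth read by OD600 in budding yeast switched to galactose assay medium (pH 6.0, -URA) at 1:100 dilution. Compound 23 nl per well; the matching strain lacking NS1 serves as control.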
SARS PLP yeast = qHTS of Yeast-based Assay for SARS-CoV PLP | S. cerevisiae expressing SARS-CoV PLpro, growth rescue | Potency, µM (top dose mostly 32.9 µM), hits mostly activators | hit rate 0.19% among 330,000 | AID 485353, 2010; also: nearly all actives have a fitted effect of over 55% in size
Numbers stand for hits; ! = not confirmed by another sample. Only some compounds are listed: those with a hit (about 12% of all), similar ones and a draw of the others. Unless noted, calls follow the shape of the full dose curve.

Results for Cc1ccc(CNC(=O)CSc2ccsc2[N+](=O)[O-])cc1 ?
Shiga inhibitor: 72.1; CHX counter: 53.7; SARS PLP yeast: inactive

What do the screens show for `Cc1ccc(-c2nc(N/N=C/c3cccnc3)c3ccccc3n2)cc1`?
Shiga inhibitor: inactive; CHX counter: 20; NS1 function inh: inactive; SARS PLP yeast: inactive

How did Cc1cc(NC(=O)C(C)C)ncc1NC(=O)c1ccccn1 do in these assays?
Shiga inhibitor: 129.2; CHX counter: 30.1; NS1 function inh: inactive; SARS PLP yeast: inactive

How did CC1CCCC(NC(=O)CN(C)CC(=O)Nc2cccc(F)c2)C1C (centres undefined) do in these assays?
SARS PLP yeast: inactive

What do the screens show for `CCOc1ccc(CN(C)CC(=O)NCc2ccccc2)cc1`?
Shiga inhibitor: inactive; CHX counter: inactive; NS1 function inh: inactive; SARS PLP yeast: inactive

What do the screens show for `CCOC(=O)c1[nH]cnc1C(=O)N1CCC(C)CC1`?
SARS PLP yeast: inactive

What do the screens show for `Cc1nnc(SCc2ccc(Cl)cc2Cl)[nH]c1=O`?
Shiga inhibitor: inactive; CHX counter: 12; NS1 function inh: inactive; SARS PLP yeast: inactive

How did O=c1cc(-c2ccc(Br)cc2)[nH][nH]1 do in these assays?
Shiga inhibitor: inactive; CHX counter: inactive; NS1 function inh: inactive; SARS PLP yeast: inactive

How did CC(C)(C)C(=O)NC(=O)Nc1ccccc1C(F)(F)F do in these assays?
Shiga inhibitor: inactive; CHX counter: 10.8; NS1 function inh: inactive; SARS PLP yeast: inactive

What do the screens show for `COc1ccc(CCNc2ncnc3cc(OC)c(OC)cc23)cc1OC`?
Shiga inhibitor: inactive; CHX counter: inactive; NS1 function inh: inactive; SARS PLP yeast: inactive

What do the screens show for `CCC(CC)c1nnc(NC(=O)CSCC(=O)Nc2cc(C)on2)s1`?
SARS PLP yeast: inactive

What do the screens show for `CCc1ccc(CN(C(=O)c2oc3ccccc3c2C)C2CCS(=O)(=O)C2)cc1` (centres undefined)?
Shiga inhibitor: inactive; CHX counter: inactive; NS1 function inh: inactive; SARS PLP yeast: inactive

How did CC1CCc2nc(NC(=O)C3CCCO3)sc2C1 (centres undefined) do in these assays?
Shiga inhibitor: 55.4; CHX counter: 23.8; NS1 function inh: inactive; SARS PLP yeast: inactive

What do the screens show for `CC1=C(C(=O)OCc2cc(C)on2)N2C(=O)[C@@H](NC(=O)OCc3cc(C)on3)[C@H]2SC1`?
SARS PLP yeast: inactive

How did Cc1cc(-c2ccccc2)nc(N/N=C/c2cccnc2)n1 do in these assays?
Shiga inhibitor: inactive; CHX counter: inactive; NS1 function inh: inactive; SARS PLP yeast: inactive

How did CCOc1ccc(N(C(=O)c2ccccc2Cl)C2=NC(C)(C)CS2)cc1 do in these assays?
Shiga inhibitor: 65.6; CHX counter: 28.3; SARS PLP yeast: inactive

Results for Nc1nnc(COc2ccc(Br)cc2Br)s1 ?
Shiga inhibitor: 92; CHX counter: 21; NS1 function inh: inactive; SARS PLP yeast: inactive

Results for O=c1[nH]c(-c2ccccn2)nc2ccccc12 ?
Shiga inhibitor: inactive; CHX counter: 44; NS1 function inh: inactive; SARS PLP yeast: inactive

What do the screens show for `CC(C)(CO)NC(=O)c1ccc2c(c1)C(=O)c1ccccc1-2`?
Shiga inhibitor: 86.1; CHX counter: 51.2; NS1 function inh: inactive; SARS PLP yeast: inactive

What do the screens show for `COc1ccccc1-c1ccc(SCc2ccccc2F)nn1`?
Shiga inhibitor: 66.0; CHX counter: 28.7; SARS PLP yeast: inactive

How did CC(C)(C)c1ccc(NC(=O)COC(=O)c2ccc(NS(=O)(=O)c3ccc(F)c(F)c3)cc2)cc1 do in these assays?
Shiga inhibitor: inactive; CHX counter: inactive; NS1 function inh: inconclusive; SARS PLP yeast: inactive

How did COc1ccc(Oc2c(Cl)cnn(-c3ccc(Cl)c(Cl)c3)c2=O)cc1 do in these assays?
Shiga inhibitor: inactive; CHX counter: inactive; NS1 function inh: inactive; SARS PLP yeast: inactive

How did COC(=O)c1cccnc1 do in these assays?
Shiga inhibitor: inactive; CHX counter: inactive

What do the screens show for `CCOC(=O)c1c(C)nc(C)c(C(=O)OCC)c1-c1ccccc1`?
Shiga inhibitor: inactive; CHX counter: inactive; NS1 function inh: inactive; SARS PLP yeast: inactive

What do the screens show for `O=C(Nc1cccc2cccnc12)c1cc(F)c(F)cc1Cl`?
CHX counter: 29.0; NS1 function inh: inactive; SARS PLP yeast: inactive

How did COc1ccccc1C1=Nn2c(nnc2-c2ccccc2O)SC1 do in these assays?
Shiga inhibitor: inactive; CHX counter: inactive

How did CN1CCN(C(=O)c2cc3cc(Cl)ccc3[nH]2)CC1 do in these assays?
Shiga inhibitor: inactive; CHX counter: 12.4!; NS1 function inh: inactive; SARS PLP yeast: inactive

How did O=C(N/N=C/c1c[nH]c2ccccc12)c1ccn(Cc2ccc(Cl)cc2Cl)n1 do in these assays?
Shiga inhibitor: inactive; CHX counter: inactive; NS1 function inh: inactive; SARS PLP yeast: inactive

What do the screens show for `CCOC(=O)c1ccc(NC(=O)CN(C)S(=O)(=O)c2ccc(Br)s2)cc1`?
Shiga inhibitor: inactive; CHX counter: 16; NS1 function inh: inactive; SARS PLP yeast: inactive

Results for N#Cc1ccccc1OCC(=O)OCC(=O)NCc1ccc2c(c1)OCO2 ?
SARS PLP yeast: inactive

How did Fc1cccc2sc(Nc3nc4ccccc4s3)nc12 do in these assays?
Shiga inhibitor: 69.2; CHX counter: 55.7; NS1 function inh: inactive; SARS PLP yeast: inactive

How did COCCn1c(C)cc(C(=O)CSc2nnc3ccccn23)c1C do in these assays?
Shiga inhibitor: inactive; CHX counter: inactive; NS1 function inh: inactive; SARS PLP yeast: inactive

Results for Cc1[nH]n(-c2ccccc2)c(=O)c1C=NCc1ccncc1 ?
Shiga inhibitor: inactive; CHX counter: inactive; NS1 function inh: inactive; SARS PLP yeast: inactive

How did O=C(Nc1ccc(O)c(-c2nc3ccccc3s2)c1)C1=COCCO1 do in these assays?
Shiga inhibitor: inactive; CHX counter: inactive; NS1 function inh: inactive; SARS PLP yeast: inactive

How did O=C(Oc1ccc(Oc2ccccc2)cc1)N1CCC(O)CC1 do in these assays?
Shiga inhibitor: 60; CHX counter: 52; NS1 function inh: inactive; SARS PLP yeast: inactive

Results for O=C(O)c1ccccc1N(Cc1ccccc1)C(=O)CO/N=C/c1ccccc1 ?
Shiga inhibitor: inactive; CHX counter: inactive; NS1 function inh: inactive; SARS PLP yeast: inactive

Results for O=C1CN(c2ccccc2)C(=S)N1C(=O)c1ccccc1 ?
Shiga inhibitor: 47.4; CHX counter: 46.4; NS1 function inh: inactive; SARS PLP yeast: inactive

How did O=C(COC(=O)c1ccccc1)NC1CCCC1 do in these assays?
Shiga inhibitor: 109; CHX counter: 84; NS1 function inh: inactive; SARS PLP yeast: inactive

How did COc1ccc(C(=O)NC(C)C2CC3CCC2C3)cc1 (centres undefined) do in these assays?
Shiga inhibitor: inactive; CHX counter: 10.9; NS1 function inh: inactive; SARS PLP yeast: inactive

Results for CCS(=O)(=O)N1Cc2ccccc2CC1C(=O)Nc1ccc(OC)c(OC)c1 (centres undefined) ?
Shiga inhibitor: inactive; CHX counter: inactive; NS1 function inh: inactive; SARS PLP yeast: inactive

How did Fc1ccc(C(OCCCc2cnc[nH]2)c2ccc(F)cc2)cc1 do in these assays?
NS1 function inh: inactive
